Source: PubChem BioAssay
Rab9 prom act: Rab9 promoter activation; Huh7 Rab9 promoter-luciferase reporter, luminescence, 24 h; Potency, µM (doses to about 9.22 µM), for the others: at the top dose activation, negative = inhibition, most hits filed as activators; hit rate 2.8% among 320,000; AID 485297; further: % of control where 0% means no effect; nearly all actives have a fitted effect of over 60% in size
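Steps: seed 1500 Huh7 Rab9-luc cells per well, rest 2 h at 37 °C; add compound in DMSO; incubate 24 h; add luciferase reagent, 10 min ambient; read luminescence.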
NPC1 promoter act: NPC1 promoter activation; Huh7 NPC1 promoter luciferase reporter, 24 h; Potency, µM (series often up to 9.22 µM), for the others: at the top dose activation, actives largely listed as activators; hit rate 2.4% among 320,000; further: % of control where 0% means no effect; nearly all actives have a fitted effect of over 60% in size
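Huh7 reporter cells (NPC1 promoter driving luciferase) are dosed with compound for 24 h at 37 °C, 5% CO2; luciferase detection reagent is then added and luminescence measured after 10 min at ambient temperature.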
FLuc counter: firefly luciferase modulation, counter-screen for miR-21 project. P08659. purified FLuc, Km substrates, luminescence inhibition. Potency, µM (series often up to 57.5 µM), for the others: at the top dose activity change, negative = inhibition, hits mostly inhibitors. hit rate 6.9% among 360,000. AID 588342;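 further: plate controls were vehicle for no effect and reference inhibitor for full effect; nearly all actives have a fitted effect of over 55% in size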
Target sequence (P08659 whole entry, looked up): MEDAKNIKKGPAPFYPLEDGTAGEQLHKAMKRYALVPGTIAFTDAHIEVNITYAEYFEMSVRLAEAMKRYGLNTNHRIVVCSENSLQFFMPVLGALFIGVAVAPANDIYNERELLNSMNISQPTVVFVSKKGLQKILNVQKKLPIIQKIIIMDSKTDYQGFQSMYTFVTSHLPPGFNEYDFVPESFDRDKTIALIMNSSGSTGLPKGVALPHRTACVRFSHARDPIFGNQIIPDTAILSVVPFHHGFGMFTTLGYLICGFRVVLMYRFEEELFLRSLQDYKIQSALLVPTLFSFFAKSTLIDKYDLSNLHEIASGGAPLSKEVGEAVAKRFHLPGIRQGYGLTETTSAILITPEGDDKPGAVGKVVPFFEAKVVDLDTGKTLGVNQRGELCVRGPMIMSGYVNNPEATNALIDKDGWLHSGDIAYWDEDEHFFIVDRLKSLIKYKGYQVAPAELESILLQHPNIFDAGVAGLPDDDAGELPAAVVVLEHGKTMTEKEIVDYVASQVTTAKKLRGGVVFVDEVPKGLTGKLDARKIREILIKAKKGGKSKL
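Biochemical qHTS of compounds, final roughly 60 µM downward over six points, against 10 nM purified firefly luciferase using Km concentrations of substrates (10 uM D-luciferin, 10 uM ATP) in Tris acetate pH 7.5 buffer; luminescence output.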
SMN2 splice enh: increases expression of the SMN2 splice variant. HEK293 SMN2-luciferase splicing reporter, luminescence, 30-36 h. Potency, µM (highest dose often 46.1 µM), without a hit: at the top dose activity change, positive = activation, usual class: activators. hit rate 2.8% among 210,000. AID 1458; further: % of control where 0% means no effect; nearly all actives have a fitted effect of over 55% in size
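HEK293 cells carry an SMN2 […]–luciferase reporter in which exon 7 inclusion puts luciferase in frame. Cells were plated 10-12 h before compound addition, then incubated 30-36 h at 37C. ONE-Glo luminescence was read; sodium butyrate at 4.5 mM final served as control.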
ELG1 genotox: inducers of genotoxicity in HEK293T ELG1-luciferase cells; HEK293T ELG1-luciferase reporter, luminescence, 16 h; Potency, µM (titrated, usually from 46 µM), for the others: at the top dose activity change, positive = activation, most hits filed as activators; hit rate 1.3% among 330,000; AID 504466; further: % of control where 0% means no effect; nearly all actives have a fitted effect of over 60% in size
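16 hr compound incubation (37 °C, 5% CO2) of HEK293T cells carrying luciferase-tagged ELG1; luciferase then measured by ONE-Glo luminescence after 30 min at RT.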
KinaseGlo FLuc: Kinase-Glo luciferase inhibition (counter-screen); Potency, µM (top dose mostly 38.3 µM), for the others: top-dose activity change, negative = inhibition, most hits filed as inhibitors; AID 1379; Kinase-Glo luciferase, ATP luminescence, 8 min; hit rate 0.28% among 200,000; further: on the % scale 0 is the no-effect control and ±100 the full control effect; nearly all actives have a fitted effect of over 60% in size
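Substrate mix (final 50 mM imidazole pH 7.2, 50 mM KCl, 7 mM MgCl2, 10 uM ATP, 0.01% Tween 20, 0.05% BSA) plus pin-tool compound, then Kinase-Glo detection mix; 8 min ambient, luminescence read.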
The depositor's hits bear a star; u = inconclusive; x = no result given; [ ] = another dose, or the depositor's remark. Most compounds without a hit are left out; they make up all but 7.3% or so of the library. The call rests on the fitted dose curve; in most records, active means well fitted curve in the direction sought with a large enough effect; inconclusive means small, poorly fitted or top-dose-only effect, or another doubt; inactive means no such curve, though single readings can be large; an effect the other way counts as inactive or inconclusive. Potency means the concentration at half of the fitted maximal effect.

SMILES	Rab9 prom act	NPC1 promoter act	FLuc counter	SMN2 splice enh	ELG1 genotox	KinaseGlo FLuc
CC(/C=C/C(=O)c1ccc(C)cc1)=C\c1ccccc1	u	u	4.3µM*	-26%	18%	5%
COc1ccccc1CNS(=O)(=O)c1csc(C(N)=O)c1	1%	1%	-1%	x	-1%	x
O=C(Nc1cccc(Br)c1)c1ccc(OC2CSC2)cc1	2.2µM*	u	2.7µM*	74%	3.3µM*	u
CCOc1ccccc1C(=O)N[C@H](C(=O)OCc1cc(=O)oc2cc(C)ccc12)C(C)C	-5%	1%	u	1%	-1%	4%
O=C(Nc1ccc(N2CCOCC2)c(Cl)c1)c1cccnc1Cl	7%	0%	-15%	13%	1%	1%
COc1cc(C(C#N)N2N=C(c3ccccc3)CC2c2ccccc2)ccc1O (stereo unspecified)	12%	15%	u	-1%	u	-1%
COc1ccc(/C=C/c2nnc(NC(=O)C(C)(C)C)s2)cc1	19%	22%	8.5µM*	x	2%	x
O=C(CCN1C(=O)c2ccccc2S1(=O)=O)Nc1ccc2c(c1)OCCO2	10%	22%	u	-10%	-4%	-5%
Cc1cccc(/C=C2\Sc3ccc(C(=O)N4CCCCC4)cc3N(C)C2=O)c1	-5%	-2%	-18%	x	-11%	x
Cc1ccc(C(=O)Nc2cccc(NC(=O)c3cccs3)c2)c(C)c1	6%	0%	12µM*	x	-7%	x
COc1cc2c(cc1NC(=O)c1ccco1)CCCC2	u	15%	21µM*	21%	13%	-2%
O=C(Nc1cccc(NC(=O)c2ccc(-c3ccc(Br)cc3)o2)c1)c1ccco1	19%	19%	2.7µM*	17%	-7%	1%
COc1cccc(NC(=O)CN(C)C(=O)CN2C(=O)NC(C)(c3ccc(C)cc3)C2=O)c1 (stereo unspecified)	-1%	0%	6%	x	0%	x
COc1ccccc1N/C=C(\C#N)c1nc2ccccc2[nH]1	-28%	-16%	3.4µM*	x	9%	-9%
CCN(CC)CCCNC(=O)Cn1ncc2c3ccccc3n(Cc3ccccc3)c2c1=O	x	x	-5%	5%	x	x
CCC(=O)N1CCc2cc(S(=O)(=O)NC(CC(C)C)C(=O)NCc3cccc(OC)c3)ccc21 (stereo unspecified)	x	x	-8%	-2%	x	x
C/C(=C\C(=O)c1ccc(C)o1)Nc1ccc2c(c1)OCO2	2.2µM*	2.8µM*	4.8µM*	27%	u	-4%
Oc1ccccc1Nc1nc(-c2ccccc2)c2cc(Cl)ccc2n1	x	x	4%	-3%	x	x
O=C(/C=C/c1cccs1)c1ccc(NC(=O)c2cccc(Br)c2)cc1	18%	20%	-13%	u	2%	0%
COc1ccc(-c2cc(C(=O)Nc3cc(C)nn3-c3ccccc3)no2)cc1	-5%	-5%	13µM*	15%	2%	0%
CO/N=C(\c1nonc1N)N1CCN(c2ccc([N+](=O)[O-])cc2Cl)CC1	-4%	-4%	-4%	6%	-1%	-2%
O=C(O)CN1C(=O)/C(=C/c2ccc(N3CCCCC3)o2)SC1=S	10%	0%	11µM*	x	0%	x
O=C(Nc1ccc(N2CCCC2)cc1)c1ccc2ccccc2c1	0.89µM*	u	1.3µM*	2.5µM*	u	-10%
Cn1nc(-c2ccccc2)nc1-c1ccccc1	u	u	21µM*	x	12%	x
O=C(NCc1ccc2c(c1)OCO2)C1CC(=O)N(CCc2ccccc2)C1 (stereo unspecified)	4%	0%	7%	-21%	0%	2%
SMILES	Rab9 prom act	NPC1 promoter act	FLuc counter	SMN2 splice enh	ELG1 genotox	KinaseGlo FLuc
COc1cccc(C(=O)Nc2ccc(NC(C)=O)cn2)c1	u	u	21µM*	u	u	-5%
O=C(CN1C(=O)c2ccccc2S1(=O)=O)NC1CCCCCC1	27%	13%	u	16%	2%	-1%
CC(=O)Nc1ccc(C(=O)Nc2ccc(S(=O)(=O)N3CCCCC3)cc2)cc1	3%	-1%	3%	x	-9%	x
O=S(=O)(Nc1ccc(-c2cn3ccccc3n2)cc1)c1ccccc1	23%	25%	13µM*	x	u	x
O=C(Nc1ccc2nc(-c3cccnc3)[nH]c2c1)C12CC3CC(CC(C3)C1)C2	2%	14%	11µM*	13%	3%	-1%
O=C(Nc1ccc(N2CCN(C(=O)c3ccco3)CC2)c(Cl)c1)c1cccnc1	-6%	-7%	-2%	-9%	-12%	1%
CC(=O)Nc1ccc(-c2csc(NCc3ccco3)n2)cc1	2µM*	2.5µM*	7.6µM*	13µM*	u	2%
O=C(Cc1ccc(Br)cc1)N1CCCC1	4%	-4%	1%	x	8%	x
CCOC(=O)/C(C#N)=C/Nc1ccsc1C(C)=O	1%	0%	u	x	8%	x
O=C(Nc1ccc(NC(=O)c2ccccc2Cl)cc1)c1cccnc1	2%	3%	-11%	x	5%	x
Cc1ccc(-c2cc(C(=O)N/N=C/c3c[nH]c4ccccc34)[nH]n2)cc1	-17%	-19%	11µM*	-6%	-1%	0%
COc1cc2c(C#N)c(N3CCN(c4ccccc4OC)CC3)nc(N)c2c(N)n1	-8%	0%	24µM*	-21%	-9%	-1%
O=C(Nc1cccnc1)C1CC(c2ccccc2O)=NO1 (stereo unspecified)	10%	0%	4%	3%	0%	-3%
COc1ccc(CCn2c(N3CCN(Cc4ccccc4)CC3)nc3c2c(=O)[nH]c(=O)n3C)cc1	3%	-1%	1%	-10%	0%	5%
COc1ccc(-c2nnc(SCC(=O)N3CCOCC3)o2)cc1OC	-2%	-2%	-2%	12%	-1%	1%
Cc1cc(NC(=O)NC(=O)c2cccc(OC(F)(F)C(F)F)c2)n[nH]1	2.2µM*	2.5µM*	-16%	5.6µM*	u	0%
O=C(Nc1ccc2ccccc2c1)c1ccc(Cl)cc1Cl	0.4µM*	0.22µM*	0.34µM*	x	2.1µM*	x
COc1ccc(-c2ccc(SCC(=O)Nc3nccs3)nn2)cc1OC	u	20%	u	8%	0%	0%
Cc1ccc(-n2ncc(Cl)c2C(=O)NCc2ccccc2)cc1	u	u	11µM*	x	u	x
COc1cccc(OC)c1C(=O)Nc1cccc(S(=O)(=O)Nc2ccccc2Cl)c1	x	x	x	x	6%	x
C/C(=N\O)c1ccc2c3c([nH]c2c1)CCCC3	u	u	11µM*	u	u	-1%
Cc1cc(C(=O)OCc2nnc(-c3ccccc3)o2)c(C)n1-c1ccccc1	-3%	-2%	u	-55%	-21%	-4%
CC(C)N=C1NN=C(c2cccs2)CS1	0.79µM*	3.2µM*	24µM*	11µM*	u	u
